PubChem BioAssay (EPA / NIEHS)
Values joined by “and” are separate entries in the source; they are usually repeats but may differ in a detail not shown here. Equal entries are not always repeated. The source holds several records for some structures; these can differ, active in one and inactive in another. Active and inactive are the calls of the source. How the source made its calls: active means hit-call score of the fitted dose curve at least 0.9, where 1 is the maximum; inactive means score below 0.9.

Read-out: Monokine induced gamma interferon (MIG), CXCL9 (gene 4283)
Experiment: BSK_hDFCGF_MIG: BioMAP Diversity Plus: hDFCGF Assay for Monokine induced gamma interferon (MIG) Biomarker Activity (AID 2283063)
Details: primary human foreskin fibroblasts; actives raise or lower the signal
Description: BSK_hDFCGF is a cell-based, multiplexed-readout assay that uses foreskin fibroblast, a human skin primary cell, with measurements taken at 24 hours after chemical dosing in a 96-well plate.BSK_hDFCGF_MIG is an assay component measured in the BSK_hDFCGF assay. It measures MIG antibody related to regulation of gene expression using ELISA technology.Data from the assay component BSK_hDFCGF_MIG was analyzed into 1 assay endpoint. This assay endpoint, BSK_hDFCGF_MIG, was analyzed with bidirectional fitting relative to DMSO as the negative control and baseline of activity. Using a type of binding reporter, gain or loss-of-signal activity can be used to understand changes in the signaling as they relate to the gene CXCL9. Furthermore, this assay endpoint can be referred to as a primary readout, because this assay has produced multiple assay endpoints where this one serves a signaling function. To generalize the intended target to other relatable targets, this assay endpoint is annotated to the cytokine intended target family, where the subfamily is chemotactic factor.
The levels of cell surface (or secreted, indicated by the prefix "s") biomarker endpoints were measured by ELISA. Overt cytotoxicity to cells in confluent adherent cultures (all systems other than the BT system) was assessed by measuring total protein levels using sulforhodamine B (SRB) staining in parallel cultures at the time of biomarker measurements, indicated as SRB endpoints. For proliferation assays for adherent cell types, individual cell types are cultured at sub-confluence and relative cell numbers quantified by SRB staining at time points optimized for each system (48 h: 3C and CASM3C systems; 72 h: BT and HDF3CGF systems; 96 h: SAg system). SRB was performed by staining cells with 0.1% SRB after fixation with 10% TCA and reading wells at 560 nm.Viability and proliferation of PBMC (T cells) was quantified by Alamar Blue reduction for the SAg and BT systems. For PBMC viability (referred to as PBMC Cytotoxicity within the assay endpoint names), cells were plated (75,000/well in a 96-well plate) and then chemical samples added for 1 h before addition of activators, SEB and TSST-1 (20 ng/mL final concentration each). Cells were incubated for 90 h. Then, Alamar Blue (20 uL/well) (Invitrogen, Cat DAL1100) was added for 6 h, and the plates were read with a fluorescence microplate reader at 546/580 nm (excitation/emission). For PBMC proliferation, cells were plated and activated as above but incubated for only 16 h prior to addition of Alamar Blue. Plates were read after 6 h.

Row | Structure (SMILES) | AC50 | outcome
1 | CN1CSC(=S)N(C)C1 | 14.1 µM (active) | 
2 | ClC1C(Cl)C(Cl)C(Cl)C(Cl)C1Cl (stereo not given) |  | inactive
3 | CNC(=O)Oc1cccc(N=CN(C)C)c1 | 15.4 µM (active) | 
4 | COc1nn(CSP(=S)(OC)OC)c(=O)s1 |  | inactive
5 | CC1(C)C(C=C(Cl)Cl)C1C(=O)OC(C#N)c1ccc(F)c(Oc2ccccc2)c1 (stereo not given) |  | inactive
6 | Cc1cc(C)nc(NC(=O)NS(=O)(=O)c2ccccc2C(=O)OC2COC2)n1 |  | inactive
7 | O=C(Nc1ccccc1)Nc1cnns1 |  | inactive
8 | O=C1c2ccccc2C(=O)N1SC(Cl)(Cl)Cl | 18.3 µM (active) | 
9 | CCOC1Oc2ccc(OS(C)(=O)=O)cc2C1(C)C (stereo not given) |  | inactive
10 | CC(C)(C)C(O)/C(=C\c1ccc(Cl)cc1Cl)n1cncn1 (stereo not given) |  | inactive
11 | CC(C)(C)C(O)C(Oc1ccc(Cl)cc1)n1cncn1 (stereo not given) |  | inactive
12 | O=S(=O)(O)C(F)(F)C(F)(F)C(F)(F)C(F)(F)C(F)(F)C(F)(F)C(F)(F)C(F)(F)F | 30 µM (active) and 50.4 µM (active) | inactive
13 | O=[N+]([O-])/N=C1\NCCN1Cc1ccc(Cl)nc1 |  | inactive
14 | Clc1ccccc1-c1nnc(-c2ccccc2Cl)nn1 |  | inactive
15 | CCC(C)(C)C(=O)OC1=C(c2ccc(Cl)cc2Cl)C(=O)OC12CCCCC2 | 9.84 µM (active) | 
16 | CC(C)N(C(=O)COc1nnc(C(F)(F)F)s1)c1ccc(F)cc1 |  | inactive
17 | C#CCN1C(=O)COc2cc(F)c(N3C(=O)C4=C(CCCC4)C3=O)cc21 |  | inactive
18 | O=C(O)COc1ccc(Cl)cc1Cl |  | inactive
19 | CCC(C)Nc1c([N+](=O)[O-])cc(C(C)(C)C)cc1[N+](=O)[O-] (stereo not given) |  | inactive

Row | Structure (SMILES) | AC50 | outcome
20 | CNC(=O)CSP(=S)(OC)OC |  | inactive
21 | CC1(c2ccc(Oc3ccccc3)cc2)OC(=O)N(Nc2ccccc2)C1=O (stereo not given) |  | inactive
22 | O=C(O)C(F)(F)C(F)(F)C(F)(F)C(F)(F)C(F)(F)C(F)(F)C(F)(F)F | 30 µM (active) | inactive
23 | COP(=O)(OC)OC=C(Cl)Cl |  | inactive
24 | COP(=S)(OC)Oc1ccc(SC)c(C)c1 |  | inactive
25 | COP(=S)(OC)Oc1ccc([N+](=O)[O-])cc1 |  | inactive
26 | CC(C)OC(=O)Nc1cccc(Cl)c1 |  | inactive
27 | CCOc1nc(NC)nc(NC(=O)NS(=O)(=O)c2ccccc2C(=O)OC)n1 |  | inactive
28 | Oc1cc(Cl)ccc1Oc1ccc(Cl)cc1Cl | 20.4 µM (active) and 14.1 µM (active) and 23.9 µM (active) | 
29 | O=S1OCC2C(CO1)C1(Cl)C(Cl)=C(Cl)C2(Cl)C1(Cl)Cl (stereo not given) | 37.6 µM (active) | 
30 | COC(=O)c1ccccc1S(=O)(=O)NC(=O)N(C)c1nc(C)nc(OC)n1 |  | inactive
31 | CCCN(CCC)c1c([N+](=O)[O-])cc(C(F)(F)F)cc1[N+](=O)[O-] |  | inactive
32 | COC(=O)c1ccccc1S(=O)(=O)NC(=O)Nc1nc(C)nc(OC)n1 |  | inactive
33 | O=C(O)CCCOc1ccc(Cl)cc1Cl |  | inactive
34 | COC(=O)c1ccccc1CS(=O)(=O)NC(=O)Nc1nc(OC)cc(OC)n1 |  | inactive
35 | CCc1ccc(C(=O)NN(C(=O)c2cc(C)cc(C)c2)C(C)(C)C)cc1 |  | inactive
36 | N#Cc1c(Cl)c(Cl)c(Cl)c(C#N)c1Cl | 0.148 µM (active) | 
37 | CC[C@H](C)[C@H]1O[C@]2(C=C[C@@H]1C)C[C@@H]1C[C@@H](C/C=C(\C)[C@@H](O[C@H]3C[C@H](OC)[C@@H](O[C@H]4C[C@H](OC)[C@@H](O)[C@H](C)O4)[C@H](C)O3)[C@@H](C)/C=C/C=C3\CO[C@@H]4[C@H](O)C(C)=C[C@@H](C(=O)O1)[C@]34O)O2 (tested in a mixture with another compound) | 12.9 µM (active) | 
38 | O=[N+]([O-])c1c(Cl)c(Cl)c(Cl)c(Cl)c1Cl | 29.3 µM (active) | 
